This note sets out measurements from PubChem BioAssay AID540276 (National Center for Advancing Translational Sciences (NCATS), 2011).

Screen size: about 300,000 compounds; about 5,400 (1.8%) were called active. Entries that show only a call come without a potency. Roughly 28% stayed inconclusive and do not appear here. Calls come from the whole dose curve; tested in HEK293 cells. Only a selection was taken, and actives are over-represented in it overall.
Potency is the fitted concentration of half-maximal effect.

This assay can be described thus: qHTS for inhibitors of binding or entry into cells for Marburg Virus. The conditions noted are these: Marburg virus pseudotyped entry inhibition, cell reporter; series mostly up to 37.8 µM. (In general: Quantitative high-throughput screening tests each substance at several concentrations.)
In the case of `O=C(Cn1ccc2cc(S(=O)(=O)N3CCCC3)ccc21)NCc1ccccc1`, the Potency entry is “inactive”.

For `CN(C)c1ccc(CNC23CN4CN(CN(C4)C2)C3)cc1`, the Potency entry was “inactive”.

For `COc1ccc2oc(N)nc2c1`, the Potency entry is “inactive”.

As for `Cc1ccc(NNC(=O)c2cccs2)cc1Cl`, the Potency is 6.31 µM (active).

`COc1ccc(OC)c(NC(=O)COC(=O)Cc2ccsc2)c1`: the Potency result was “inactive”.

For the molecule `Cc1cccc(NC(=O)c2cccnc2Cl)n1`, the Potency entry was “inactive”.

Consider `c1ccc(CCc2ccccn2)cc1`, for which the Potency entry was “inactive”.

For `COc1cc(/C=N/NC(=O)c2ccccc2)ccc1OS(=O)(=O)c1ccccc1`, the Potency is 9.2 µM (active).

Consider `Cc1ccc(C)c(NC(=O)CN(C)C(=O)COc2ccc3ccccc3c2)c1`, for which the Potency entry is “inactive”.

Consider `CCOc1ccccc1-c1nc(CN2CCC(C(=O)N3CCOCC3)CC2)c(C)o1`, for which the Potency entry is “inactive”.

Take `COc1ccc(-c2[nH]ncc2CN(C)Cc2cccnc2)c(F)c1`: the Potency entry was “inactive”.

Regarding `COc1ccc(CCNC(=O)CCc2ccccc2O)cc1OC`, the Potency result was “inactive”.

For the molecule `CC(C)(C)CC(C)(C)NCC(O)COCCOc1ccc(Br)cc1` (stereo unspecified), the Potency is 4.61 µM (active).

Consider `COc1ccc(C2(CNC(=O)C(c3ccccc3)c3ccccc3)CCOCC2)cc1OC`, for which the Potency result was “inactive”.

`COc1ccc(OC)c(NC(=O)c2sc3nc(C)cc(C)c3c2N)c1`: the Potency result was “inactive”.

As for `CCc1cc(C(=O)c2ccc(OC)cc2)c(NC(=O)CN2CCN(C)CC2)s1`, the Potency was 3.55 µM (active).

For the molecule `CN(C)/N=C/c1cn(-c2ccccc2)nc1-c1cccnc1`, the Potency entry was “inactive”.

On to `CCOc1ccccc1NC(=O)CCc1ccc(C)o1`, for which the Potency entry was “inactive”.

With `COc1cccc(/C=N/Nc2ncc(C(F)(F)F)cc2Cl)c1O`, the Potency is 0.794 µM (active).

For `O=C(Cc1cccs1)N1CCCC(c2nc(-c3ccc(S(=O)(=O)N4CCCC4)cc3)no2)C1` (stereo unspecified), the Potency result is “inactive”.

For the molecule `C=CCn1c(COc2cccc3cccnc23)nnc1SCC(=O)OC`, the Potency entry is “inactive”.

For `N#CC1=C(SCc2ccccc2)NC(=O)C(C#N)C12CCCC2` (stereo unspecified), the Potency entry was “inactive”.

As to `Cc1cc(-c2nnc(SCC(=O)Nc3ccc(F)cc3)n2N)n[nH]1`, the Potency result is “inactive”.

Take `CC(C)NC(=O)c1ccc(Cl)cc1Cl`: the Potency result is “inactive”.

As for `COc1cc2c(cc1OC)/C(=C/C(=O)c1ccc(NC(C)=O)cc1)NCC2`, the Potency result is “inactive”.

On to `CCN(CC)S(=O)(=O)c1cc(C(=O)Nc2cc(S(=O)(=O)N3CCOCC3)ccc2N2CCCC2)ccc1F`, for which the Potency result is “inactive”.

As for `CCOC(=O)c1cc(S(=O)(=O)NCCc2ccc(OC)c(OC)c2)cn1C`, the Potency entry was “inactive”.

`COc1ccc(S(=O)(=O)N2CCN(CC(=O)N3CCOCC3)CC2)cc1OC`: the Potency entry was “inactive”.

Take `O=C(Nc1nnc(-c2ccccc2)o1)c1cccc(S(=O)(=O)N2CCOCC2)c1`: the Potency is 12.6 µM (active).

In the case of `CCCN1CCN(C(=O)CCCNC(=O)c2ccc(Cl)cc2)CC1`, the Potency entry was “inactive”.

Consider `COc1ccc(-c2nn(-c3ccccc3)cc2/C=N/Nc2ccccn2)cc1OC`, for which the Potency is 13 µM (active).

As for `C/C(=N\NC(=O)Cc1ccc(Br)cc1)c1cccnc1`, the Potency entry is “inactive”.

Regarding `O=C(O)c1ccc(Cn2c(=S)[nH]c3cc(Cl)ccc3c2=O)cc1`, the Potency entry is “inactive”.

Regarding `Cc1cc(Oc2ccccc2)nc(N2CCOCC2)n1`, the Potency entry was “inactive”.

Regarding `O=C(CCNS(=O)(=O)c1ccccc1)Nc1ccc(Cl)cc1C(=O)c1ccccc1`, the Potency was 8.91 µM (active).

For `COC(=O)C(C)Sc1nc2c(c(=O)n(C)c(=O)n2C)n1Cc1cccc(C)c1` (stereo unspecified), the Potency result was “inactive”.

In the case of `CCN(CC(=O)Nc1cc(Cl)ccc1C)C(=O)CSCc1ccccc1`, the Potency entry was “inactive”.

`COc1ccc(-c2ccc(Nc3ccc(S(=O)(=O)N4CCCC4)cc3)nn2)cc1OC`: the Potency is 14.6 µM (active).

With `S=c1[nH]nc(-c2ccco2)n1/N=C/c1ccccc1`, the Potency entry is “inactive”.

Consider `COc1ccc(C(=O)COC(=O)c2c(C)noc2C)cc1Cl`, for which the Potency result is “inactive”.

For `O=C(NC(Nc1nc2ccc([N+](=O)[O-])cc2s1)(C(F)(F)F)C(F)(F)F)c1ccccc1`, the Potency is 0.517 µM (active).

`CC(=O)c1cc2c(cc1NC(=O)Cn1nc(-c3ccc(F)cc3)ccc1=O)OCO2`: the Potency was 10 µM (active).

As to `COC1=NC2=NCCN2C(OC)=N1`, the Potency result was “inactive”.

For `O=[N+]([O-])c1ccc(S(=O)(=O)Nc2cccc(-c3ccc(N4CCCC4)nn3)c2)cc1`, the Potency entry was “inactive”.

In the case of `CC(=O)c1ccc(N2CCN(C(=O)CCc3ccccc3)CC2)cc1`, the Potency entry was “inactive”.

Take `O=C(OCC(=O)N1CCN(C(=O)c2ccco2)CC1)c1ccc(Cl)c(Cl)c1`: the Potency entry was “inactive”.

With `CCn1c(C(O)c2cc(OC)ccc2OC)nc2ccccc21` (stereo unspecified), the Potency entry is “inactive”.

Regarding `Cc1cc(Nc2ccc(Cl)cc2)nc(N2CCOCC2)n1`, the Potency was 7.94 µM (active).

In the case of `Cc1c(NC(=O)C(C)OC(=O)c2ccccc2O)c(=O)n(-c2ccccc2)n1C` (stereo unspecified), the Potency entry is “inactive”.

With `CCc1c(Nc2ccccc2Cl)nc(N)[nH]c1=O`, the Potency entry was “inactive”.

Consider `Fc1ccc([C@H]2C3=C(Nc4ncnn42)c2ccccc2O[C@H]3c2ccncc2)cc1`, for which the Potency entry was “inactive”.

Take `Cc1cc(N2CCN(Cc3ccc4c(c3)OCO4)CC2)n2ncnc2n1`: the Potency result was “inactive”.

For `Cc1cc(C)nc(N2CCC(C(=O)Nc3ccc4c(c3)OCCO4)CC2)n1`, the Potency result was “inactive”.

For the molecule `O=C(CCl)NNc1nc(-c2ccccc2)c2cc(Cl)ccc2n1`, the Potency was 6.31 µM (active).

With `CCOc1ccc(NC(=O)C(C)N2C(=O)c3ccccc3C2=O)cc1` (stereo unspecified), the Potency entry is “inactive”.

As to `CN1CCN(c2ccc(NC(=O)c3cc(Cl)c4c(c3)OCCO4)cc2)CC1`, the Potency entry is “inactive”.

Consider `COc1ccccc1N(CC(=O)Nc1c(C)n(C)n(-c2ccccc2)c1=O)S(=O)(=O)c1ccccc1`, for which the Potency result is “inactive”.

Turning to `Cc1ccc(S(=O)(=O)N(C)C)cc1NC(=O)C1Cc2ccccc2CN1C(=O)c1ccco1` (stereo unspecified), the Potency entry was “inactive”.

On to `Cc1nnc(SCC(=O)N2CCc3ccccc3C2)s1`, for which the Potency result is “inactive”.

As to `CC1(C)Cc2c(cnn2-c2cccc(F)c2)C(NC(=O)c2cc[n+]([O-])cc2)C1` (stereo unspecified), the Potency result is “inactive”.

Take `COC1=CC(=O)OC(c2ccc(OC)cc2)C1` (stereo unspecified): the Potency entry was “inactive”.

`NC(=O)C1CCN(C(=O)c2cn(-c3ccccc3)nc2-c2cccnc2)CC1`: the Potency result is “inactive”.

As for `COc1cccc2sc(N(CCCN(C)C)C(=O)C(c3ccccc3)c3ccccc3)nc12`, the Potency was 10 µM (active).

Take `CCOc1ccc(NC(=O)CN(C)C(=O)Cc2sc(C)nc2-c2ccc(F)cc2)cc1OCC`: the Potency result is “inactive”.

In the case of `CC(=O)Nc1ccc(C(=O)/C=C/c2ccc[nH]2)cc1`, the Potency result was “inactive”.

Consider `O=C1C=C(NS(=O)(=O)c2ccccc2)C(=O)c2ccccc21`, for which the Potency result is “inactive”.
